Compound activity: PubChem BioAssay, several laboratories
The list is not random: actives were taken first. Their share in the collection is about 27%.
Pyk2 oligo antag: antagonists of Pyk2 self-association, primary screen, Q293 cells, FERM NanoBiT luminescence, HTS | Protein-tyrosine kinase 2-beta (Homo sapiens), Q14289 | active compounds read low | z-score (the deposit names both 25 µM and 10 µM) | hit rate 0.83% among 99,000;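 active = Z-score of -3 or lower, scaled per plate to the spread of control and sample wells; inactive = z-score above -3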;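 also: negative z-score means lost luminescence so less FERM oligomerization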
Target sequence (Q14289 whole entry, looked up): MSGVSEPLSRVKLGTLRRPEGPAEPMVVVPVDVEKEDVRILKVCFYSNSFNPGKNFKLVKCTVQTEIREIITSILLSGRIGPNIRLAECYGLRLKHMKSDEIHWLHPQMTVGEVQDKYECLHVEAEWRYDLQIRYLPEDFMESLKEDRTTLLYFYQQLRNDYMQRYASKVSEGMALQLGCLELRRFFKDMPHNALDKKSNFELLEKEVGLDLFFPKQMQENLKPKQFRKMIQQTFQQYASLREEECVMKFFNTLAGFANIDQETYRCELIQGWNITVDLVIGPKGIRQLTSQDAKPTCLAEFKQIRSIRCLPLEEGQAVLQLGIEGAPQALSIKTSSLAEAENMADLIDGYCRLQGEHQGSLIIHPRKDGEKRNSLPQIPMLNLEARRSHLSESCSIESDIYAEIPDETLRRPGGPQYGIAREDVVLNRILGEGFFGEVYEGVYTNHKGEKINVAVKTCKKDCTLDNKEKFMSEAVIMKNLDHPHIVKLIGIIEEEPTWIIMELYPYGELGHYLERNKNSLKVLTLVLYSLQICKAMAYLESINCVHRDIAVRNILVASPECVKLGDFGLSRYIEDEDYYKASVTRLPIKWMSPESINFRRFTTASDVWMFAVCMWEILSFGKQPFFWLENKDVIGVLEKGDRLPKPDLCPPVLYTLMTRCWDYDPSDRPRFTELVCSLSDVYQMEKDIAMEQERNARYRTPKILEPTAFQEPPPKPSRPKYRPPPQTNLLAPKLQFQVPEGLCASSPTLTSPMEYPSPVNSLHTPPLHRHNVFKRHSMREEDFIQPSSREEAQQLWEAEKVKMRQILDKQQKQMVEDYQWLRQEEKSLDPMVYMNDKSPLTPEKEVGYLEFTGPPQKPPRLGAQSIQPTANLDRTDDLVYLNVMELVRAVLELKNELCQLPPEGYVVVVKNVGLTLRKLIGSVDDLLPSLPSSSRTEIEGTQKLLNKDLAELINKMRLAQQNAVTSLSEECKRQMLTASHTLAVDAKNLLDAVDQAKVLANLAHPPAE
CYP2C19 inhib: blockers of cytochrome P450 2C19 activity – biochemical, luminescence, ADME assay, primary screen | P33261 | CYP2C19 Supersomes, luciferin-H EGE luminescence, 30 min | inhibition, % at 5 µM | hit rate 21% among 96,000 | AID 778, 2007;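 active = CYP2C19 inhibition above a set limit at 5 µM in the primary screen, cut at about 50% in these data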;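 also: plate controls were negative control wells for no effect and 2.5 mM tranylcypromine positive control for full effect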
CYP2C19 activ: human CYP2C19 activators, primary screen, biochemical, luminescence. recombinant CYP2C19, luciferin-H EGE luminescence; active compounds read high; 0 = fully inhibited enzyme, 1 = untreated enzyme. activation factor at 5 µM. 96,000 tested, under 10 active;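 active = activation factor of at least 2 at 5 µM in the primary screen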;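 also: 0 = wells with 2.5 mM tranylcypromine and 1 = vehicle-only wells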
Cav3 T inh: Cav3.2 calcium influx blockers – cell-based, Fluo-4 calcium fluorescence, FDSS, MLSMR library, primary screen; AID 449739, 2010; Cav3.2-expressing cells; active compounds read low; Voltage-dependent T-type calcium channel subunit alpha-1H (Homo sapiens), O95180; B-score at 10 µM; hit rate 4% among 100,000;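 active = single-dose well whose peak fluorescence ratio is a statistical outlier from its plate by either plate-standardised score or position-corrected B-score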
CYP2C9 inhib: blockers of cytochrome P450 2C9 activity – biochemical, luminescence, ADME assay, primary screen; CYP2C9 Supersomes, luciferin-H conversion; inhibition, % at 5 µM; hit rate 20% among 96,000; AID 777, 2007;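 active = blocking of liver enzyme CYP2C9 beyond about 50% at 5 µM, limit read from the data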
CYP2C9 act: human CYP2C9 activators, primary screen, biochemical, luminescence; recombinant CYP2C9, luciferin-H conversion; active compounds read high; factor 1 = untreated enzyme, 0 = blocked; activation factor at 5 µM; Cytochrome P450 2C9 (Homo sapiens), P11712; hit rate 1.4% among 96,000;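 active = activation factor of 2 or more for CYP2C9 at a 5 µM dose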;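 also: 0 = sulfaphenazole-blocked wells and 1 = vehicle-only wells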
* marks the source's active call; other numbers are inactive results; / = no result given.

SMILES	Pyk2 oligo antag	CYP2C19 inhib	CYP2C19 activ	Cav3 T inh	CYP2C9 inhib	CYP2C9 act
CN1C(C(=O)NCc2ccccc2)CC2Cn3c(nc4cc5ccccc5cc43)C21 (stereo not drawn)	/	/	/	-3	/	/
CCOC(=O)N1CCC(N2Cc3cccc(C(=O)Nc4ccc(OC)c(OC)c4)c3C2=O)CC1	/	70*	0.3	-0.51	95*	0.1
COc1cc(CCN2C(=O)c3cccc4cccc(c34)C2=O)c(S(=O)(=O)NCCCO)cc1OC	-1.1	66*	0.3	-0.14	38	0.6
CCC12CN3CC(CC)(CN(C1)C3c1c(O)ccc3ccccc13)C2=O (stereo not drawn)	-0.2	54*	0.5	0.54	14	0.9
COc1ccc(OC)c(NC(=O)CSc2nc(C)cs2)c1	0.05	84*	0.2	-0.11	54*	0.5
CCOC(=O)c1[nH]c2ccc(OC)cc2c1NC(=O)CN1CCSCC1	1.7	76*	0.2	0.64	59*	0.4
O=C(C1=C(O)C(=O)N(Cc2ccco2)C1c1ccccc1)c1cccs1 (stereo not drawn)	0.5	21	0.8	-3.4	44	0.6
Cc1ccc(NCc2nnc(SCC(=O)NCc3ccco3)n2CC2CCCO2)cc1Cl (stereo not drawn)	-0.27	41	0.6	-1.6	56*	0.4
COc1ccc(Br)cc1C(=O)O	0.17	-18	1.2	-0.97	-11	1.1
Cc1nn(-c2nc3ccccc3[nH]2)c(N)c1-c1ccc(Cl)cc1	-1.8	0	1	-0.27	15	0.9
CSc1nsc(SC)c1C(=O)N1CCN(S(=O)(=O)c2ccc(C)cc2)C1C (stereo not drawn)	-1.5	42	0.6	0.015	74*	0.3
Cc1nn(-c2ccccc2)c2sc(C(=O)OC3CCOC3=O)cc12 (stereo not drawn)	-0.54	31	0.7	/	68*	0.3
Cn1c(SCC2CCCCC2)nnc1-c1ccncc1	0.74	100*	0	/	87*	0.1
Cc1nc(SCC(=O)NCc2ccco2)c2c3c(sc2n1)CCCC3	-0.31	24	0.8	-2.2	37	0.6
Cc1nc(SCC(=O)O)c2oc3ccccc3c2n1	1.6	0	1	2.5	-6	1.1
Cc1cccc2cc(COC(=O)C3CCCO3)c(=O)[nH]c12 (stereo not drawn)	1.2	-11	1.1	0.43	-6	1.1
Cc1cc(=O)n2nc(N3CCCC3C(=O)NCCCN3CCCCC3)sc2n1 (stereo not drawn)	0.35	-18	1.2	-0.18	-19	1.2
S=C(NCc1ccco1)Nc1ccc(Cl)c(Cl)c1	0.63	53*	0.5	-3.3	36	0.6
COc1ccc(C(=O)NCC(=O)OCC(=O)Nc2cc(OC)ccc2OC)cc1	-0.12	71*	0.3	0.54	49	0.5
Cc1ccc(C)c(N(CC(=O)NCc2ccc3c(c2)OCO3)C(=O)CCC(=O)Nc2ccccn2)c1	-2.8	63*	0.4	/	50*	0.5
Cc1occc1C(=O)Nc1cccc(C(=O)O)c1	-0.13	71*	0.3	0.00037	41	0.6
CCOc1c2ccc(C(=O)N[C@H](C)C3CCCCC3)cc2nn1CC	/	9	0.9	0.022	5	0.9
CCc1cc2cc(C(=O)N3CCN(Cc4ccccc4)CC3)sc2s1	-0.15	46	0.5	-4.8*	9	0.9
Cc1cc(C(F)(F)F)nc(SCC(=O)NC2CC3CCC2C3)n1 (stereo not drawn)	-0.02	83*	0.2	-1.1	-111	2.1*
Cc1cc(Cl)ccc1OCCCC(=O)NCC1CCCO1 (stereo not drawn)	0.54	27	0.7	0.015	-131	2.3*
SMILES	Pyk2 oligo antag	CYP2C19 inhib	CYP2C19 activ	Cav3 T inh	CYP2C9 inhib	CYP2C9 act
Cc1ccccc1-c1nc(CS(=O)(=O)CC(=O)N(C)C2CCCCC2)c(C)o1	/	86*	0.1	-7.3*	46	0.5
Cc1cc(=O)[nH]c(SCC(=O)Nc2ccccc2C#N)c1C#N	0.54	64*	0.4	-0.18	71*	0.3
O=C(Cc1ccccc1)NCC(=O)N1CCCCCC1	0.49	24	0.8	0.42	11	0.9
CCOc1ccc(NC(=O)C2CC(=O)N(C(C)C)C2)cc1 (stereo not drawn)	0.31	-6	1.1	/	-4	1
CC(=O)c1cc2c(cc1NC(=O)CN1CCC(Cc3ccccc3)CC1)OCO2	-2.9	71*	0.3	0.43	87*	0.1
C=CCN1CC(c2nc3ccccc3n2Cc2cccc3ccccc23)CC1=O (stereo not drawn)	-0.65	35	0.7	-3.6	60*	0.4
CCSc1nnc(NC(=O)CN(C)S(=O)(=O)c2ccc(F)cc2)s1	-0.77	81*	0.2	-0.57	75*	0.2
Cc1cc(C)cc(OCC(=O)N2CCCCCC2)c1	0.25	54*	0.5	-0.87	-16	1.2
COc1ccccc1CCNC(=O)c1ccoc1C	0.18	83*	0.2	0.0077	33	0.7
O=C(O)C1CCN(C(=O)c2ccccc2Cl)CC1	-0.4	-6	1.1	0.2	3	1
C=CCN1C(=O)NC2(CCCCC2)C1=O	0.58	0	1	0.14	-3	1
CCCn1c(=O)c(C(=O)Nc2nnc(CC)s2)c(O)c2ccccc21	/	-12	1.1	/	17	0.8
NC(=O)C1CCN(C(=O)Nc2ccccc2)CC1	-0.6	-16	1.2	-0.1	-13	1.1
COc1ccccc1NC(=O)C1C2CCCCC21 (stereo not drawn)	-1.3	43	0.6	/	-264	3.6*
C[C@@H](NC(=O)c1nc[nH]c1C(=O)N[C@@H](CCCCNC(=O)OC(C)(C)C)C(=O)OC(C)(C)C)c1ccccc1	/	/	/	-1.3	/	/
Cc1nnc(SCc2cccs2)[nH]c1=O	1.1	/	/	-0.6	/	/
CN1C(=O)CC(C(=O)Nc2ccc(F)cc2)SC1=Nc1ccc2c(c1)OCO2 (stereo not drawn)	0.65	58*	0.4	-2.7	99*	0
Cc1ccc([N+](=O)[O-])cc1-c1[nH]c(-c2ccc(O)c(O)c2)nc1-c1ccccc1	-0.27	52*	0.5	-0.93	88*	0.1
CCCCCC(=O)Nc1cccc(C2=NOC3(C2)C[C@H](C(N)=O)N(C(=O)c2ccccc2C(=O)c2ccccc2)C3)c1 (stereo partly drawn)	/	/	/	-2.8	/	/
